ROMK mod – ROMK potassium channel modulators, primary screen, cell-based, thallium flux, MLSMR library. ATP-sensitive inward rectifier potassium channel 1 (Homo sapiens), P48048. Tet-inducible ROMK, thallium flux fluorescence; actives lie on both sides. B-score at 10 µM. 130,000 compounds, 2% hits. AID 1918, 2009;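 active = signal ratio slope over the read window, or its plate-corrected B-score, at least 3 SD from the plate mean, either direction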;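 also: B-score of the F/F0 ratio slope over 7 to 12 s after thallium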
Target sequence (P48048 whole entry, looked up): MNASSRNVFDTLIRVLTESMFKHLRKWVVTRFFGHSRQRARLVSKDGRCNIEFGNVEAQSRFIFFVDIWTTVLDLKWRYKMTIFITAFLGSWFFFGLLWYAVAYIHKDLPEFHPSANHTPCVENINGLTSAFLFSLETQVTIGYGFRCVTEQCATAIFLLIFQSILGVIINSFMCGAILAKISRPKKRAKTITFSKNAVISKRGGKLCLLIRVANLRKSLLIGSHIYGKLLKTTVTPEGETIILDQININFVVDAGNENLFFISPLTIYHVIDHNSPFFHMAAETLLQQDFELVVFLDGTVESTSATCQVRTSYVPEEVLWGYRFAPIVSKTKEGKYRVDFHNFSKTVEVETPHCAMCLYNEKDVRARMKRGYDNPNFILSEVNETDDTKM
HSV replic up – enhancers of HSV replication in host cells, fold increase, host cell viability; AID 1956, 2009; maximum fold increase; 220,000 compounds, 0.005% hits; HSV replication augmentation in cells; in the data active = maximum fold increase above about 1.5; inconclusive = no clear call, values can overlap the other calls; tested in PC3 cells
KCC2 mod – KCC2 cotransporter modulators, thallium flux, primary screen, cell-based, HEK293 KCC2, FluoZin-2 fluorescence, MLSMR. Solute carrier family 12 member 5 (Homo sapiens), Q9H2X9. KCC2 cells, thallium flux FluoZin-2 fluorescence. B-score of Tl+ flux slope (higher = more flux/activation; lower = inhibition) at 10 µM. 190,000 compounds, 2.2% hits;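 active = thallium flux slope and its plate-corrected score both differing from the plate sample mean at a set confidence after two filtering rounds, in either direction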;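 also: slope of fluorescence scaled to starting intensity during 10 to 20 s after thallium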
Measles CPE – compounds protecting cells from measles virus cytopathic effect, primary screen, measles RdRp inhibitor project, single point, MLSMR library, absorbance; 140,000 compounds, 1.5% hits; protection (pct of control), % at 4 µM; AID 841, 2007; Measles virus-infected cells, CPE protection; in the data active = protection mostly above about 24%, no sharp cut-off; inactive = mostly below about 26%
Arbovirus anti – antivirals against arbovirus infection, primary screen, cell-based, full library, 10K replicate subset. arbovirus infection cell-based antiviral screen. inhibition, % at 10 µM. 200,000 compounds, 0.37% hits. AID 1251, 2008; in the data active = inhibition above about 30%
ROMK retest – ROMK channel modulator hit retest, confirmation, cell-based, thallium flux, duplicate, resupplied hits; shares compounds with ROMK mod; fluorescence ratio; stronger effect = lower value; normalized thallium flux (F/F0 slope) at 10 µM; 3,000 compounds, 54% hits;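 active = Flux at 10 µM at least 3 SD below or above vehicle control mean in one or both replicates; inconclusive = no clear call, values can overlap the other calls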
Each line names hits and unclear results; the compound was inactive in the other large screens (follow-up assays come after a bar, where shown). Hits are enriched below; roughly 4% of the tested compounds scored in any of these assays.

CCc1nnc(NS(=O)(=O)c2ccc(N=Cc3c(C)[nH]n(-c4ccc(C)c(C)c4)c3=O)cc2)s1	none (no result: ROMK mod)
CCN(CC)C(=O)CSc1nc2sc(C)c(C)c2c(=O)[nH]1	none (no result: ROMK mod) | ROMK retest inactive
COC(=O)C1=C(C(=O)OC)[C@@H]2Nc3ccccc3[C@@]23C[C@@H](C(=O)OC)N(C(=O)c2ccco2)C3=N1	none (no result: ROMK mod, KCC2 mod, Measles CPE, Arbovirus anti)
COc1cc(C)ccc1S(=O)(=O)N1CCN(C23CC4CC(CC(C4)C2)C3)CC1	ROMK mod -2.9 (no result: KCC2 mod) | ROMK retest 0.062
FCCCOc1ccc(CN2CCN(c3ccccc3F)CC2)cc1	none (no result: Measles CPE)
CCOc1cc(Br)c(/C=C2/C(=O)N(C)C(=S)N2CC(=O)OC)cc1OC	ROMK mod -2.6, HSV replic up inconclusive (no result: Measles CPE) | ROMK retest inactive
CC(=O)N[C@@H](C)C(=O)OC(C)C(=O)Nc1cccc([N+](=O)[O-])c1 (stereo partly specified)	none (no result: Measles CPE)
CCCCCc1cc(=O)oc2c(C(CCN3CCCC3)c3ccc(N(C)C)cc3)c(OC)cc(OC)c12 (stereo unspecified)	none (no result: ROMK mod, Measles CPE, Arbovirus anti) | ROMK retest inconclusive
Cc1ccc(S(=O)(=O)N(C)C)cc1NC(=O)C(C)Sc1ccccc1 (stereo unspecified)	none (no result: Measles CPE)
COC(=O)N/N=C/c1ccc(-c2cc(Cl)ccc2Cl)o1	none (no result: ROMK mod) | ROMK retest 0.066
CCCCCc1ccc(OCCOCCn2c[n+](C)c3ccccc32)c(CCCCC)c1	none (no result: ROMK mod, Measles CPE) | ROMK retest 0.0456
CCOc1ccc(-c2nnc(-c3cccs3)o2)cc1OCC	none (no result: ROMK mod)
CCN(C1CCCCC1)S(=O)(=O)c1ccc(OC)c(C)c1	ROMK mod -3.4 | ROMK retest 0.066
CCn1c(SCC(=O)Nc2ccccc2N2CCCCC2)nc2c1c(=O)n(C)c(=O)n2C	none (no result: ROMK mod) | ROMK retest inactive
COCCn1c(=S)[nH]c2ccccc21	none (no result: Measles CPE)
Oc1c(CN2CCc3ccccc3C2)cc(Cl)c2cccnc12	none (no result: ROMK mod)
CC1CN(C(=O)c2ccccc2)c2ccccc2NC1=O (stereo unspecified)	ROMK mod -1.5 | ROMK retest inactive
CC1=C(C(=O)OCC(Br)(Br)Br)C(c2cccc([N+](=O)[O-])c2)NC(=O)N1CCCC(=O)O (stereo unspecified)	none (no result: ROMK mod, KCC2 mod, Measles CPE, Arbovirus anti)
O=C(c1cccc(Cl)c1)N1CCC(=O)N(C(COCc2cccc(Cl)c2)Cc2ccccc2)CC1 (stereo unspecified)	none
O=C(Nc1nnc(-c2ccc3c(c2)CCCC3)o1)c1ccc(Cl)cc1Cl	none (no result: ROMK mod, KCC2 mod)
CCC(=O)N(C)CCc1cc2c(c(OC)c1/C=N/NC(=O)c1ccncc1)OCO2	ROMK mod -2 (no result: Measles CPE, Arbovirus anti) | ROMK retest inactive
COC1=C(N)C(=O)c2nc(-c3nc(C(=O)O)c(C)c(-c4ccc(OC)c(OC)c4O)c3N)ccc2C1=O	none (no result: ROMK mod) | ROMK retest 0.057
CCc1cccc(NC(=O)c2cc(OC)c(OC)c(OC)c2)c1	ROMK mod 1.3 (no result: KCC2 mod, Measles CPE) | ROMK retest inactive
Cc1nc2ccccc2nc(=O)c1NNc1ccccc1	ROMK mod 6.4 | ROMK retest inconclusive
Cn1ncc(N=Cc2c(O)ccc3ccccc23)c1C(=O)Nc1cccc(Cl)c1	none (no result: Measles CPE)
O=C(N/N=C/C1CC=CCC1)c1ccc(O)cc1O (stereo unspecified)	none
Clc1ccc(-c2c[n+](Cc3ccc(Br)cc3)c3n2CCCCC3)cc1	ROMK mod -4.18 (no result: Measles CPE, Arbovirus anti) | ROMK retest inactive
O=S(=O)(NC1CCCC1)c1ccc(S(=O)(=O)N(Cc2cccs2)CC2CCCO2)cc1 (stereo unspecified)	ROMK mod -3.1 | ROMK retest inactive
O=C(NC1CC1)C1CCN(c2ncnc3c2sc2cccc(F)c23)CC1	none (no result: ROMK mod, KCC2 mod)
COc1ccc(-c2nnc3ccc(SCC(=O)NCC4CCCO4)nn23)cc1 (stereo unspecified)	ROMK mod -6.1 | ROMK retest inactive
COC(=O)/C=c1/s/c(=C(/C#N)C(=O)N2CCCCC2)n(-c2ccccc2)c1=O	ROMK mod -3.2 | ROMK retest 0.0566
CC(=O)Cc1nsc(NC(=O)c2ccc(-c3cccc(Cl)c3)o2)n1	ROMK mod 4.3 (no result: Measles CPE) | ROMK retest inactive
CCOC(=O)c1c([N+](=O)[O-])c(C)[nH]c(=O)c1C#N	none (no result: ROMK mod, Measles CPE, Arbovirus anti)
O=C(Nc1nc(-c2cc(F)ccc2F)cs1)C1=NN(c2ccccc2)C(=O)CC1	none (no result: Measles CPE)
O=C1CCCc2nc3c(cc21)C(O)Oc1ccccc1-3 (stereo unspecified)	none (no result: ROMK mod, KCC2 mod, Measles CPE) | ROMK retest inactive
CCCC(=O)N1CCN(c2nc(CC(C)C)c3c(c2C#N)CCC3)CC1	ROMK mod -4.25 (no result: HSV replic up, KCC2 mod) | ROMK retest 0.0656
COc1ccc(Cn2c(=O)[nH]c3cc(C(=O)N4CCN(Cc5ccccc5)CC4)ccc3c2=O)cc1	none (no result: ROMK mod) | ROMK retest inactive
c1ccc(Sc2cccc3ccccc23)c(CNC2=NCCN2)c1	ROMK mod -3.1 | ROMK retest 0.058
CCCCCCCCCCCCCCCCn1cc[n+](CC(C)=O)c1	ROMK mod -4.86 (no result: Measles CPE) | ROMK retest 0.063
O=C(Nc1cccc(-c2cn3cccnc3n2)c1)c1ccc(Br)o1	none (no result: ROMK mod) | ROMK retest inconclusive
COc1ccc(OC)c(NC(=O)CN(Cc2ccccc2)S(C)(=O)=O)c1	none (no result: Measles CPE)
COc1ccccc1/C=C/C=C1N=C(/C=C/c2ccc(Cl)cc2)OC/1=O	ROMK mod -2.6, Arbovirus anti 35 | ROMK retest 0.063
COc1ccc(NC(=O)CC2C(=O)N(c3ccc(F)cc3)C(=S)N2NC(=O)c2ccc(Cl)cc2)cc1 (stereo unspecified)	none
Cc1ccc(SCCC(=O)OCC(=O)NCC2CCCCC2)cc1	ROMK mod 3 (no result: Measles CPE) | ROMK retest inactive
C=CCc1cc(OC)ccc1OCCOCCN1CCc2ccccc2C1	none (no result: Measles CPE)
COc1ccc(NC(=O)c2ccc(COc3ccc(C)cc3)o2)cc1	none (no result: Measles CPE)
COc1ccc(C2C(C(=O)N3CCCCC3)CC(=O)N2c2ccc(OC)cc2)cc1 (stereo unspecified)	none (no result: ROMK mod)
COc1cc2c(cc1OC)CN(c1nc(-c3cccnc3)nc3ccccc13)CC2	none (no result: Measles CPE) | ROMK retest inactive
Cc1ccc2[nH]c(=O)c(COC(=O)C3CCCCC3)cc2c1	none (no result: ROMK mod, Measles CPE, Arbovirus anti)
O=C(Cc1ccccc1)NCC(=O)N/N=C/c1ccc(Cl)cc1	none (no result: Measles CPE)
CCC(C)[C@@H](C(=O)N1CCNCC1)n1cc(CCCN=C(N)N)nn1 (stereo partly specified)	none (no result: ROMK mod, Measles CPE)
COc1ccccc1NS(=O)(=O)c1cc(NC(=O)c2ccc3c(c2)OCCO3)ccc1C	none
CC(=O)Oc1c(C)cc(Cl)cc1C(=O)Nc1ccc([N+](=O)[O-])cc1Cl	none
O=C(NCc1ccccn1)c1ccc(Cn2c(=S)[nH]c3ccc(Br)cc3c2=O)cc1	none (no result: Measles CPE)
O=C(Cc1ccc(-c2ccccc2)cc1)NCc1cccnc1	ROMK mod 3.2 (no result: Measles CPE) | ROMK retest inactive
CC(C)(C)C1=CC(=O)C(=O)C(C(C)(C)C)=C1	ROMK mod -2.3 | ROMK retest 0.058
